# In the library only some 7.6% were active in any assay of this set; here they are far more common.
# RORgamma inh – qHTS for inhibitors of ROR gamma transcriptional activity | Potency, µM (titrated, usually from 53.6 µM), for the others: at the top dose activity change, negative = inhibition, hits mostly inhibitors | Nuclear receptor ROR-gamma (Mus musculus), P51450 | Drosophila S2 Gal4-RORgamma UAS-luciferase reporter, 20 h | hit rate 5.4% among 310,000; further: potency means the concentration at half of the fitted maximal effect; on the % scale 0 is the no-effect control and ±100 the full control effect; nearly all actives have a fitted effect of over 60% in size
# Target sequence (P51450 whole entry, looked up, the tested form may be a part): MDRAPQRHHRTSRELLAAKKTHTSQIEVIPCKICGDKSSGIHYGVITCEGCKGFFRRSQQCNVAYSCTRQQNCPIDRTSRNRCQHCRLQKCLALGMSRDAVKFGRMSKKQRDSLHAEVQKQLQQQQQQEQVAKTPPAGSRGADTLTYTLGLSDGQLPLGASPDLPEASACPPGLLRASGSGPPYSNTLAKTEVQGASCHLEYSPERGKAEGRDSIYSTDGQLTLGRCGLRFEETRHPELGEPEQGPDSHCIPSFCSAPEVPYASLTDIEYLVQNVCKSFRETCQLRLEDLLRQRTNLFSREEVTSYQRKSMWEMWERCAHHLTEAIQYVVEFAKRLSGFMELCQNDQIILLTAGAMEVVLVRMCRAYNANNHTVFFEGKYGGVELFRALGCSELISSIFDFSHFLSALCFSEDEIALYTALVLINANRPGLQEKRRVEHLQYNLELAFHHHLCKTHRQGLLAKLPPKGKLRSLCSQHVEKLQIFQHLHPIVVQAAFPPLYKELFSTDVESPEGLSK
#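 Stably transfected Drosophila Schneider cells are the test system, with ROR gamma fused to Gal4 and luciferase under UAS control; luminescence is read after 20 hr of 700 uM copper sulfate induction at ambient temperature.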
# VP16 counter – VP16 counterscreen qHTS for inhibitors of ROR gamma transcriptional activity | Drosophila S2 Gal4-VP16 UAS-luciferase, luminescence, 20 h | Potency, µM (doses to about 53.6 µM), for the others: at the top dose activity, negative = inhibition, hits mostly inhibitors | hit rate 3.5% among 310,000;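 further: Gal4-VP16 expression switched on by copper sulfate through the metallothionein promoter; potency means the concentration at half of the fitted maximal effect; on the % scale 0 is the no-effect control and ±100 the full control effect; nearly all actives have a fitted effect of over 50% in size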
# p53 reactivation – qHTS assay for re-activators of p53 using a Luc reporter; H1299 p53-A138V BP100-luciferase reporter, luminescence, 24 h; Potency, µM (highest dose often 92.2 µM), inactives show top-dose activity change, positive = activation, usual class: activators; hit rate 0.063% among 320,000; AID 504706, 2011; further: potency means the concentration at half of the fitted maximal effect; % of control where 0% means no effect; nearly all actives have a fitted effect of over 45% in size
#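 p53-null H1299 cells stably carrying temperature-sensitive p53-A138V and a BP100-luciferase reporter were pinned with compounds (4-point, 1:5 series) and held 24 hrs at 37 deg C. Luminescence was read 10 min after detection reagent.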
# Giardia kill – Small Molecules that selectively kill Giardia lamblia: qHTS; Giardia lamblia trophozoite viability; activity change, % at 7.66 µM, hits read low; hit rate 0.15% among 340,000; in the data active means activity change below about -80%; inconclusive means between about -30% and that limit;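 further: parasites exposed to compound for two days anaerobically before the ATP read; on the % scale 0 is the no-effect control and ±100 the full control effect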
#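 ATP-content bioluminescence gauges trophozoite survival. Cells (100/well) receive compound and incubate anaerobically for 48 hrs at 37 deg C; detection reagent follows for 15-30 min at room temperature.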
# ELG1 DNA repair – qHTS screen for small molecules that inhibit ELG1-dependent DNA repair in human embryonic kidney (HEK293T) cells expressing luciferase-tagged ELG1 | HEK293T ELG1-luciferase reporter, luminescence, 16 h; DNA damage induced by 5-fluorouridine | Potency, µM (highest dose often 46.1 µM), for the others: at the top dose activity change, negative = inhibition, actives largely listed as inhibitors | hit rate 2.3% among 330,000 | AID 504467, 2011; further: potency means the concentration at half of the fitted maximal effect; on the % scale 0 is the no-effect control and ±100 the full control effect; nearly all actives have a fitted effect of over 55% in size
#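 Step one: seed 2,000 cells per well. Step two: pin-transfer compound or DMSO alongside 5-fluorouridine. Step three: incubate 16 hr, 37 °C, 5% CO2. Step four: add ONE-Glo, wait 30 min, read luminescence.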
# BRCA1 expr act – qHTS Assay to Identify Small Molecule Activators of BRCA1 Expression | MCF7-BRCA1-FFLuc reporter, luminescence, 48 h; response scale: scaled: vehicle 0%, 10 µM genistein 100% | Potency, µM (doses to about 46.1 µM), for inactives: at the top dose activation, hits mostly activators | hit rate 1.1% among 380,000; further: potency means the concentration at half of the fitted maximal effect; nearly all actives have a fitted effect of over 80% in size
#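 48 h compound treatment of MCF7-BRCA1-FFLuc cells (phenol-red free MEM, 37 °C), then 15 min with luciferase substrate and luminescence imaging.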
# * = called active by the depositor; ? = inconclusive; . = no result given. Unless noted, the call rests on the fitted dose curve; in most records, active means well fitted curve in the direction sought with a large enough effect; inconclusive means small, poorly fitted or top-dose-only effect, or another doubt; inactive means no such curve, though single readings can be large; an effect the other way counts as inactive or inconclusive.
SMILES,RORgamma inh,VP16 counter,p53 reactivation,Giardia kill,ELG1 DNA repair,BRCA1 expr act
CC(=O)c1cccc(NC(=O)C2CCN(S(=O)(=O)c3cccs3)CC2)c1,22.7%,-1.0%,-1.7%,1.5,?,17.8%
CCOc1ccc(-c2c(C(=O)N/N=C/c3cccs3)nnn2-c2nonc2N)cc1,2.24µM*,6.31µM*,-16.9%,15.5,-6.4%,-14.8%
Cc1cc(C)n2c(Nc3c(C)cccc3C)c(-c3ccccn3)nc2n1,.,.,.,.,.,-22.8%
CCOC(=O)c1nn(-c2ccccc2)c2nnc(Cc3ccc(Cl)cc3)c(=O)n12,9.2%,-11.7%,12.2%,8.1,-15.5%,-3.5%
O=C(Nc1cccc(Cl)c1)Nc1cccc(C(=O)O)c1,-37.3%,-27.7%,-7.1%,0.5,?,-50.3%
CC(C)Cc1nnc(NC(=O)C23CC4CC(CC(C4)C2)C3)s1,?,-17.2%,3.2%,5.8,14.6%,5.6%
Cc1ccc(-n2c(SCC(=O)N/N=C/c3ccc(C)s3)nnc2-c2ccccc2)cc1,?,-96.6%,-10.5%,1.8,?,-17.4%
O=C(N/N=C/c1ccccn1)c1cc(-c2ccc(Br)s2)[nH]n1,17.8µM*,-28.4%,-4.2%,-1.6,-9.2%,-29.9%
CN(CC(=O)Nc1cccc(F)c1)C(=O)c1ccc(NC2CC2)c([N+](=O)[O-])c1,.,.,5.4%,-6.7,-2.7%,-29.1%
COc1ccc(NC(=O)CN(C)C(=O)c2cc(-c3ccco3)nc3ccccc23)cc1,.,.,-0.5%,-12.5,18.3µM*,2.9%
CC1C=CC(C)C(C(=O)O)C1C(=O)O (centres undefined),16.3%,-3.2%,-1.4%,-12.9,6.6%,0.1%
COCCCNC(=O)CSc1nc2ccccc2c(=O)n1CCC(=O)NCCc1ccc(OC)c(OC)c1,14.8%,-7.6%,-3.2%,5.2,-8.5%,7.7%
CC(C)C(=O)c1cn(CC(=O)NCC2CCCO2)c2ccccc12 (centres undefined),29.0%,10.5%,-2.6%,-23.7,4.8%,3.1%
CC1=CCC2C(=O)N(c3nc4ccccc4n3C)C(=O)C2C1 (centres undefined),3.55µM*,?,.,-12.7,.,-2.4%
CCn1cc(C(=O)O)c(=O)c2cnc(N3CCN(C(=S)NC(=O)c4ccc(Cl)cc4)CC3)nc21,1µM*,-1.2%,-2.1%,10.0,?,-15.0%
CCC(C(=O)NCCCc1ccccc1)n1nc(C)c2c(C)n(-c3ccccc3)nc2c1=O (centres undefined),4.3%,0.1%,-7.4%,0.3,?,-5.4%
O=C1/C(=C\c2cccnc2)Sc2ccccc21,?,?,12.9%,-14.1,?,-17.5%
O=C(Cc1ccc(Cl)cc1)N1CCc2ccccc2C1,.,.,.,-2.8,.,10µM*
CCOC(=O)N1CCC(NC(=O)C2CCN(Cc3nc(-c4ccc(CC)cc4)oc3C)CC2)CC1,.,.,.,12.5,.,-7.4%
COc1ccccc1NC(=O)N1CCc2[nH]c3ccc(Cl)cc3c2C1,?,0.5%,-5.3%,2.9,16.4µM*,-49.0%
CCOC(=O)c1c(NC(=O)c2ccncc2)sc(C)c1C,-14.7%,6.2%,-0.1%,0.3,-3.8%,-18.4%
COc1ccc(C(C[N+](=O)[O-])C2(c3ccc(OC)c(OC)c3)C(=O)c3ccccc3C2=O)cc1 (centres undefined),?,17.8µM*,-14.7%,-26.4,?,-97.9%
Cc1cc(C(=O)N/N=C/c2ccc[nH]2)n[nH]1,2.82µM*,12.7%,?,6.9,?,-33.9%
COc1ccc(NC2=Nc3cccc4cccc2c34)cc1,12.6µM*,?,1.1%,1.6,?,26.3%
CC1CC(OCC(O)CN2CCCCC2C)CC(C)(C)C1 (centres undefined),-1.1%,7.6%,-1.4%,5.2,-11.8%,-19.8%
SMILES,RORgamma inh,VP16 counter,p53 reactivation,Giardia kill,ELG1 DNA repair,BRCA1 expr act
Cc1cccc(CN2CCCC(C(=O)Nc3ccc(-c4cscn4)cc3)C2)c1 (centres undefined),30.6%,-14.2%,-0.8%,8.7,-20.2%,-45.7%
COc1ccccc1Nc1nn2c(=O)c3ccc(C(=O)N4CCC(C)CC4)cc3nc2s1,-4.9%,-9.7%,26.8%,-3.8,14.6µM*,-16.9%
CNc1sc(C(=O)c2ccc(F)cc2)c(N)c1-c1nc2ccccc2s1,10µM*,?,?,5.0,?,42.3%
COc1ccc(N=C2C(=S)N(c3ccc(OC)cc3)C(=NS(=O)(=O)c3ccccc3)N2c2ccccc2)cc1,.,.,.,-9.6,.,3.55µM*
COc1ccc(S(=O)(=O)NCCc2csc(-c3cccnc3)n2)cc1,19.3%,-3.1%,3.2%,-0.2,-6.9%,-43.1%
C=CCN1C(=O)C(Cc2ccc(OC)cc2)S/C1=N\N=C\c1cccs1 (centres undefined),2.4%,9.5%,5.9%,-19.7,17.4%,-23.4%
CCN(Cc1ccccc1)C(=S)NC(=O)c1ccccc1Br,0.794µM*,1.12µM*,-6.4%,28.3,-28.1%,0.3%
COc1ccc(OC)c(NC(=O)c2cn(C)c(=O)c3cc(OC)c(OC)cc23)c1,2.0%,-2.2%,-20.0%,-2.3,20.6µM*,-23.7%
NNC(=O)c1nnsc1-c1csnn1,.,.,.,-0.3,.,-23.5%
CCOC(=O)C1=C(c2ccccc2)O/C(=C(/C#N)C(F)(F)F)S1,14.1µM*,15.8µM*,-27.1%,.,?,.
Cc1ccc(S(=O)(=O)N2CCN(C(=O)c3ccccc3)CC2)c(C)c1NS(C)(=O)=O,2.2%,0.9%,-1.3%,-13.8,-5.0%,-12.5%
CC(Nc1ncnc2sccc12)c1ccccc1 (centres undefined),?,1.41µM*,-1.1%,2.5,?,-17.2%
Cc1ccc(S(=O)(=O)CC(=O)N(CCCN(C)C)c2nc3ccc(C)cc3s2)cc1,.,.,0.7%,2.7,?,-34.4%
COc1ccc(CN2C(=O)C(CC(=O)NCCc3ccccn3)CC(C(=O)N(C(C)C)C(C)C)=C2C)cc1 (centres undefined),.,.,.,.,.,-15.4%
O=c1c2oc3ccccc3c2[nH]c(=S)n1-c1ccccc1,?,5.01µM*,-13.2%,0.8,11.2%,-51.9%
S=C(NCCN(C1CCCCC1)C1CCCC1)Nc1cccc(Cl)c1,17.8µM*,?,-13.6%,-7.3,?,-85.0%
Oc1cccc(-c2nc3c4c(ncn3n2)-c2ccccc2CC42CCCC2)c1,?,25.1µM*,-23.4%,16.0,8.2µM*,-90.9%
CCOC(=O)C1=C(C)NC2=C(C(=O)CCC2)C1c1ccsc1 (centres undefined),13.1%,-2.1%,.,.,.,.
Oc1ccccc1C1CC(c2cccs2)=NC(c2ccc(Cl)cc2)N1 (centres undefined),?,18.3%,3.0%,-7.7,-11.3%,-63.6%
O=C(CCCl)N(Cc1nc2ccccc2c(=O)[nH]1)Cc1cccs1,11.2µM*,-6.8%,0.4%,16.3,13.7%,-6.8%
